Bioassay records (PubChem)
Compounds with a hit are over-represented: about 0.5% of the library has one in this group of screens.
AddAB inh = less growth of phage-infected E. coli with AddAB; E. coli expressing H. pylori AddAB, absorbance growth; inhibition, % at 11.9 µM; actives 0.29% (n = 330,000); in the data active = inhibition above about 12%;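 note: 0% = vehicle wells of infected cells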
E coli growth-1 = E. coli growth inhibition; Escherichia coli growth, OD600, 23 h; active compounds read low; OD600 absorbance (no concentration beside the values); actives 0.21% (n = 330,000); AID 1053175;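 active = OD600 absorbance below the run mean of sample wells minus 3.6 SD, in any replicate, cut at about 0.56 in these data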
phage Ecoli inh = E. coli growth loss with phage present | growth absorbance | inhibition, % at 11.9 µM | AID 651602 | actives 0.26% (n = 360,000); in the data active = inhibition above about 11%
E coli growth-2 = bacterial growth inhibition, counter-screen for AddAB inhibitors | inhibition, % at 11.9 µM | E. coli V3065 growth, OD600 absorbance, 18 h | actives 0.27% (n = 330,000);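 active = inhibition above the campaign's mean inhibition across all tested compounds plus 3 SD, cut at about 9.9% in these data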;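 note: uninfected addAB+ strain grown without phage in ampicillin broth; 0% = DMSO wells and 100% = ciprofloxacin 0.95 µg/ml wells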
Tat export inh = E. coli Tat transport inhibition; actives 0.036% (n = 340,000); inhibition, % at 10 µM; E. coli MC4100 TorA-mCherry Tat export, fluorescence;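 active = mean replicate inhibition at least 50% and at least half of replicates individually reaching 50%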;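 note: exported cargo escapes ClpAP degradation while cytoplasmic cargo is degraded and loses fluorescence; 0% = median of neutral control wells and 100% = median of NaSCN control wells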
An asterisk follows results filed as active; i = inactive; nt = no result shown.

SMILES	AddAB inh	E coli growth-1	phage Ecoli inh	E coli growth-2	Tat export inh
Nc1ncncc1-c1ccc([N+](=O)[O-])cc1	4	0.36*	1	2	22
CC[n+]1c(/C=C/c2ccc(N(C)C)cc2)ccc2ccccc21	4	0.47*	4	2	-370
C=CCc1cccc(C=NNC(=O)CCC(=O)Nc2ccc(C)cc2)c1O	nt	0.75	nt	nt	nt
CCN1/C(=C/c2ccc3cc(C)ccc3[n+]2CC)Sc2ccc3sccc3c21	-1	0.33*	nt	-3	-7
CC(NC(=O)COc1ccc(C=NNC(=O)CO)cc1)c1ccccc1 (stereo unspecified)	nt	0.73	nt	nt	nt
CC1CCN(C(=O)c2ccc(S(=O)(=O)N3CCCC3)cc2)CC1	4	0.68	3	-1	55*
O=C(Nc1cccnc1)c1ccc(NS(=O)(=O)c2cccc([N+](=O)[O-])c2)cc1	-3	0.31*	1	0	-2
Oc1cc(Cl)cc(Cl)c1Cl	1	0.27*	-2	-2	-1
COc1ccc(C2C=CCN(C(=O)c3ccc(C)cc3)C(Cc3ccccc3)C(=O)N2Cc2ccc(F)cc2)cc1 (stereo unspecified)	nt	0.7	nt	nt	nt
O=C1C=C(C=Cc2ccccc2)CC(c2ccc(F)cc2)C1 (stereo unspecified)	nt	0.68	nt	nt	nt
NC(N)=N/N=C/c1ccccc1Cl	i	nt	i	13*	-3
c1ccc(N2CCN(Cc3ccnc4ccccc34)CC2)cc1	-1	0.64	1	0	8
CCCOc1ccccc1C=NNc1ccnc(=O)[nH]1	nt	0.51	nt	nt	nt
C=CCn1c(=O)c(C(=O)NCCNCC)c(O)c2ccccc21	-1	0.66	4	-3	-11
Brc1cc(Br)c2nc(-c3cccs3)ccc2c1	2	0.76	0	3	-8
NC1=NCC(Cc2ccc(O)cc2)N1CCCCC1CCCCC1 (stereo unspecified)	nt	0.45*	nt	nt	nt
COC(=O)Cn1cc(C(=O)c2ccco2)c2ccccc21	0	0.71	1	-1	-3
COC1C(OC(N)=O)C(O)C(Oc2ccc3c(O)c(NC(=O)c4ccc(O)c(CC=C(C)C)c4)c(=O)oc3c2C)OC1(C)C (stereo unspecified)	nt	0.38*	nt	nt	nt
CC1C(NC(=O)C(=NOC(C)(C)C(=O)O)c2csc(N)n2)C(=O)N1S(=O)(=O)O (stereo unspecified)	nt	0.059*	nt	nt	nt
CC(C)N1CCc2c(sc(NC(=O)c3nc4ccccc4s3)c2C(N)=O)C1	-2	0.69	0	-2	-5
CCOC(=O)c1ccc(S(=O)(=O)NCCN(CC)CC)cc1	0	0.44*	3	1	-7
Cc1cc2cc(CCNC(=O)c3ccc(Br)o3)c(=O)[nH]c2cc1C	12	0.65	10	12*	-7
Cc1ccc(-n2[nH]c(C)c(C=Nc3ccc(S(=O)(=O)Nc4nccs4)cc3)c2=O)c(C)c1	13*	0.61	nt	6	nt
Cc1cc(C(C)(C)CC(C)(C)C)ccc1OCCOCC[N+](C)(C)Cc1ccccc1	-3	0.066*	3	3	33
C#Cc1ccc(C2C=C(C(=O)OCC=C)OC(OCCCCO)C2)cc1 (stereo unspecified)	nt	0.65	nt	nt	nt
SMILES	AddAB inh	E coli growth-1	phage Ecoli inh	E coli growth-2	Tat export inh
CC(C)n1ncc2c(C(=O)O)cc(C3CC3)nc21	0	0.74	-2	-5	-11
OC(CNCC1CCCO1)Cn1c2ccc(Cl)cc2c2cc(Cl)ccc21 (stereo unspecified)	3	0.55*	1	0	0
Cc1cc(N2CCCC2)ccc1C=Nn1cnnc1	nt	0.7	nt	nt	nt
Nc1ccccc1SCc1cn2ccccc2n1	5	0.62	5	4	75*
C=CC1=C(C(=O)O)N2C(=O)C(NC(=O)C(=NOCC(=O)O)c3csc(N)n3)C2SC1 (stereo unspecified)	nt	0.062*	nt	nt	nt
COC(=O)C1C(O)C(C)C(O)C(C)(O)/C=C\C=C(/C)C(=O)Nc2c(C)c(OC(C)=O)c3c(c2O)C(=O)C(C)=C2OCOC(=C23)/C(C)=C/C(C)(O)C(O)C(C)C1O (stereo unspecified)	0	nt	8	-2	65*
c1ccc(Nc2nc(NCC3CCCO3)c3ccccc3n2)cc1 (stereo unspecified)	2	0.47*	1	1	-21
CC[C@H]1OC(=O)C[C@@H](O)[C@H](C)[C@@H](O[C@@H]2O[C@H](C)C[C@H](N(C)C)[C@H]2O)[C@@H](CC=O)C[C@@H](C)C(=O)C=C[C@]2(C)O[C@H]2[C@@H]1C	99*	nt	nt	100*	nt
CCCC(CN1CCCC1CN1C(N)=NCC1Cc1ccccc1)N1CC(Cc2ccccc2)N(CCCC2CCCC2)C1=N (stereo unspecified)	nt	0.34*	nt	nt	nt
O=C(Nc1nnc(-c2ccco2)o1)c1ccc(Cl)cc1	9	0.44*	-2	3	2
CCCC1CCCO[C@@](C(=O)NCCN2CCOCC2)(C(F)(F)F)C1 (stereo partly specified)	nt	0.69	nt	nt	nt
COc1ccc(S(=O)(=O)NN=C(C)c2ccncc2)c(OC)c1	nt	0.67	nt	nt	nt
CC(=NO)c1cc(Cl)cc(Cl)c1O	nt	0.59	nt	nt	nt
O=C1CCC(c2ccc(-n3ccnc3)cc2)=NN1	0	0.48*	6	1	24
CC(CCc1oc2ccccc2c1-c1ccc(C)o1)=NO	nt	0.73	nt	nt	nt
CC(=O)c1cc(F)c(N2CCN(C(=O)c3ccco3)CC2)cc1C	2	0.74	0	2	-4
CCCCNC(=O)C1CC=CC2CCN(Cc3ccc(Cl)c(Cl)c3)C(=O)C21 (stereo unspecified)	nt	0.64	nt	nt	nt
N#CC(=NNc1ccc(Cl)cc1)C(N)=S	nt	0.45*	nt	nt	nt
O=C(NNC(=S)NC(=O)c1cccnc1)c1ccc(Cl)cc1	-6	0.53*	-2	-2	11
O=C(CN1CCCc2ccccc21)N/N=C/c1ccccc1	3	nt	3	-2	10
S=C(NCc1ccc(Cl)cc1)Nc1ccncc1	-1	0.52*	1	-1	8
O=C(NCc1ccccc1)c1cc(S(=O)(=O)N2CCCCC2)ccc1N1CCOCC1	0	0.44*	2	3	-3
Cc1nc2c(C)cccc2cc1C(=O)NN=Cc1ccc(N(C)C)cc1	nt	0.71	nt	nt	nt
O=C(NCc1ccccc1)C(c1ccccc1)N(C(=O)c1csnn1)C1CC1 (stereo unspecified)	3	0.71	3	1	-2
Cc1ccc2nc(-c3ccncc3)c(Nc3ccccc3)n2c1	0	0.68	3	-2	-3
SMILES	AddAB inh	E coli growth-1	phage Ecoli inh	E coli growth-2	Tat export inh
Cc1ccc(S(=O)(=O)NCc2ccc3[nH]c(C)cc3c2)cc1	1	0.66	2	3	2
Cc1cn(C2CC(N=[N+]=[N-])C(CO)O2)c(=O)[nH]c1=O (stereo unspecified)	nt	0.062*	nt	nt	nt
CCN1CC2C3C(=O)N(Cc4ccccc4)C(=O)C3[C@](C)(C1=O)N2C(=O)c1ccc(F)cc1 (stereo partly specified)	nt	0.72	nt	nt	nt
CCOC(=O)N1CCC(N2C(=O)c3ccccc3C2Nc2cc(C(=O)OC)cc(C(=O)OC)c2)CC1 (stereo unspecified)	3	0.77	100*	1	4
N=C(N)c1ccc(/C=C/c2ccc(C(=N)N)cc2O)cc1	6	0.66	7	4	76*
NC(=O)SCC(=O)Nc1ccc(Cl)cc1	3	0.53*	0	6	-2
Cc1cc(C(=O)NN=Cc2cc(Cl)cc([N+](=O)[O-])c2O)c2ccccc2n1	nt	0.69	nt	nt	nt
O=C(NN1C(=O)c2ccccc2NC1c1ccc([N+](=O)[O-])o1)c1ccc(Br)cc1 (stereo unspecified)	3	0.69	5	2	-2
COc1cc(C=NNC(=O)c2ccc(Cl)cc2)ccc1Oc1ccc([N+](=O)[O-])cn1	nt	0.7	nt	nt	nt
CCc1ccc2c(COC(=O)C3CC(=O)N(CCc4ccccc4)C3)cc(=O)oc2c1 (stereo unspecified)	nt	0.68	2	nt	63*
